Results filed as inconclusive are left out. For some of these results: Entries with a potency or affinity are not part of this list. Active and inactive are the calls of the source. For most assays here, the call rests on the fitted dose curve; in most records, active means well fitted curve in the direction sought with a large enough effect; inconclusive means small, poorly fitted or top-dose-only effect, or another doubt; inactive means no such curve, though single readings can be large; an effect the other way counts as inactive or inconclusive.
Experiments:
[1] = Ebola virus entry assay, reporter ratio channel; AC50: Channel type: primary unless noted; outcome: Channel type: primary unless noted
[2] = Ebola virus entry assay, blue channel (ratio component)
[3] = qHTS assay for measurement of the activity of small molecule inhibitors on Zika virus induced Caspase-3 activity in human iPSC derived neural progenitor cells (hNPCs) (AID 1224857); further: nearly all actives have a fitted effect of over 65% in size
Summary of the method: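 Cells were plated at 350 per well and grown 16 to 20 hours. Compound pretreatment lasted one hour, after which ZIKV (2 FFU/cell) was added for 6 hours. Percent inhibition was normalized between uninfected and infected controls.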

[4] = qHTS assay for measurement of the activity of small molecule inhibitors on Zika virus induced Caspase-3 activity in human astrocytoma cells (AID 1224859)
Summary of the method: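 Percent inhibition of virus-induced caspase-3/7 signal is calculated against uninfected and ZIKV-infected control cells. Cells are SNB-19, infected at 2 FFU/cell for 6 h after 1 h compound exposure.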

[5] = qHTS assay to identify small molecule inhibitors of chordoma cells - UCH-1 (AID 1259355); further: nearly all actives have a fitted effect of over 55% in size
Summary of the method: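 Luminescent ATP read-out (CellTiter-Glo, 30min at room temperature) measured viability of UCH-1 cells exposed for 48hr to test drugs at 15 concentrations, co-dosed with a five-agent combination of auranofin, camptothecin, doxorubicin, rubitecan and topotecan.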

[6] = qHTS assay to identify small molecule inhibitors of chordoma cells - UCH-2 (AID 1259356); further: series mostly up to about 46 µM

Measured: outcome

O=C1c2ccccc2C(=O)C1C(=O)C(c1ccccc1)c1ccccc1
inactive: all assays above

CC(C)(C)NCC(O)c1cc(Cl)c(N)c(C(F)(F)F)c1 (configuration not stated)
inactive: all assays above

CCC1(c2ccccc2)C(=O)N(COC)C(=O)N(COC)C1=O
inactive: all assays above

CN1C(=O)NC(=O)C(C)(C2=CCCCC2)C1=O (configuration not stated)
inactive: all assays above

Oc1ccc(Cl)cc1
inactive: all assays above

NC1=NC(=O)C(c2ccccc2)O1 (configuration not stated)
inactive: all assays above

c1ccc(CN2CCNCC2)cc1
inactive: [1] | [2] | [3] | [4]

Nc1ccc([As](=O)(O)O)cc1
inactive: all assays above

CNC(C)(C)Cc1ccccc1
inactive: all assays above

CC(=O)NC1CCSC1=O (configuration not stated)
inactive: all assays above

C[C@@H](N)[C@@H](O)c1ccccc1
inactive: all assays above

NC(=O)c1cc([N+](=O)[O-])cc([N+](=O)[O-])c1
inactive: all assays above

NNc1ccccc1
inactive: all assays above

CCC(C)(C)c1ccc(O)cc1
inactive: all assays above

CC(C)NC(C)C
inactive: all assays above

CN1CCC(O)(c2ccc(F)cc2)C(C(=O)c2ccc(F)cc2)C1 (configuration not stated)
inactive: all assays above

CC(C)=CC1C(C(=O)OCN2C(=O)C3=C(CCCC3)C2=O)C1(C)C (configuration not stated)
inactive: all assays above

Clc1ccc(C(c2ccc(Cl)cc2)C(Cl)(Cl)Cl)cc1
inactive: all assays above

Nc1nc(N)nc(NC2CC2)n1
inactive: all assays above

O=C1c2ccccc2C(=O)c2ccccc21
inactive: all assays above

COC(=O)[C@@H](N)CCCN/C(N)=N/[N+](=O)[O-]
inactive: all assays above

C#C[C@]1(O)CC[C@H]2[C@@H]3CCC4=CC(=O)CC[C@]4(C)[C@H]3CC[C@@]21C
inactive: all assays above

NC(=O)CS(=O)C(c1ccccc1)c1ccccc1 (configuration not stated)
inactive: all assays above

Cc1ncsc1CCCl
inactive: all assays above
